Rows were chosen to be rich in hits. Some 0.64% of all compounds tested hit in one or more screens of this group.
E coli RNAP = inhibitors of Escherichia coli RNA polymerase; P0A8V2; E. coli RNA polymerase, fluorescence transcription assay; inhibition, %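 (tested at 10 µM)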; hit rate 0.2% among 62,000; in the data active means inhibition above about 20%;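 further: 0% = enzyme without compound and 100% = no enzyme blank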
sEH inh = inhibitors of human soluble epoxide hydrolase. P34913. recombinant human sEH enzymatic activity assay. hit rate 0.34% among 91,000. inhibition, % at 2 µM; in the data active means inhibition above about 80%
Target sequence (P34913 whole entry, looked up): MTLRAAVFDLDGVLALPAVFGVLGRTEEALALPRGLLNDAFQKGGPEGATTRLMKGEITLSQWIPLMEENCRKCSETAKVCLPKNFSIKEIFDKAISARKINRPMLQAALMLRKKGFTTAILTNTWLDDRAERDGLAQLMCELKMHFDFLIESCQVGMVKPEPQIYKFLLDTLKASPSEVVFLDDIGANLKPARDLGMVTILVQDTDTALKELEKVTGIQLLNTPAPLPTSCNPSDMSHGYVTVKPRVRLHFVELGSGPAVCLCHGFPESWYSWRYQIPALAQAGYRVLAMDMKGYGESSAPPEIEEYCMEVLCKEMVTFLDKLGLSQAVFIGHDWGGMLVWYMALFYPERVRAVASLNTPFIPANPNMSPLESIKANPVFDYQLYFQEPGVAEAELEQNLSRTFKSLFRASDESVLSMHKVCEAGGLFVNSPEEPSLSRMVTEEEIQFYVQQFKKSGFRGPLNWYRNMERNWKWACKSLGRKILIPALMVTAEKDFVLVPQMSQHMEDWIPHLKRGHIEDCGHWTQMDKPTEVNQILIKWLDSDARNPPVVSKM
sEH act = increases human soluble epoxide hydrolase activity | activation, % at 2 µM | AID 717 | P34913 | hit rate 0.04% among 91,000 | purified human sEH enzymatic activity, activator screen; in the data active means activation above about 37%
PTPN22 act = increases human PTPN22 phosphatase activity; Q9Y2R2; recombinant LYP, DiFMUP fluorescence; 0 = plate median, 100 = signal doubled; activation, % at 2 µM; hit rate 0.11% among 96,000; AID 697;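 active means activation at 2 µM above a set limit, the mean plus 5 SD, cut at about 37% in these data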
LYP inh 2 = blocks human PTPN22 phosphatase activity | Q9Y2R2 | recombinant LYP catalytic domain, DiFMUP fluorescence | inhibition, % at 2 µM | hit rate 0.21% among 96,000;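 active means inhibition at 2 µM at or above a set limit, the screen mean plus 3 SD, cut at about 24% in these data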;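 further: 0% = DMSO with enzyme and 100% = enzyme fully blocked by orthovanadate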
MT1-MMP txn act = MT1-MMP promoter transcription activation | activation factor at 10 µM | AID 750 | hit rate 0.16% among 86,000 | HT1080 MT1-MMP promoter luciferase reporter, luminescence, overnight; stronger effect = higher value;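 active means activation factor of at least 2 for MT1-MMP transcription at 10 µM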
Active calls of the source: *; · = no result shown.

SMILES | E coli RNAP | sEH inh | sEH act | PTPN22 act | LYP inh 2 | MT1-MMP txn act
Cc1ccc(Nc2nc(N)nc(CN3CCCCCC3)n2)cc1 | 6 | 3 | -4 | 0 | 2 | 1.1
CCCCCOC(=O)C1C(c2ccccc2)C(C(=O)O)C1c1ccccc1 (configuration not stated) | · | · | · | · | · | 1.2
COc1ccc(OC)c(NC(=O)COc2ccc(S(=O)(=O)NC(C)C)cc2)c1 | 21* | 18 | -16 | 5 | -4 | 1
CCOC(=O)c1sc(NC(=O)C(CC)Sc2nc3ccccc3[nH]2)nc1C (configuration not stated) | · | 5 | -3 | -24 | 25* | 1.4
Cc1ccc(C)c(OCC(=O)N/N=C/c2c(C)nn(-c3ccccc3)c2Cl)c1 | · | 4 | -5 | -29 | 28* | ·
O=C(CCc1ccccc1)Nc1c(F)cccc1F | · | -3 | 4 | 3 | -6 | 2.3*
O=C(CSc1nnc2scc(-c3ccccc3)n12)Nc1nsc(-c2ccc(Cl)cc2)n1 | · | 8 | -8 | -24 | 26* | 1.1
Cc1cc2nc3c(c(=O)n2[nH]1)CCCC3 | -1 | -34 | 37* | -2 | 4 | 1.1
FC(F)(F)Oc1ccc(Nc2nc3ccccc3o2)cc1 | 4 | · | · | · | · | 2.2*
Cc1ccc(C)c(NC(=S)NCCN2CCOCC2)c1 | · | -2 | -1 | -2 | 0 | ·
O=C(Oc1nsnc1N1CCOCC1)N1CCOCC1 | 31* | -9 | 9 | 6 | -8 | 1.1
CN(c1ccccc1C(=O)Nc1cccc(Cl)c1Cl)S(C)(=O)=O | · | -4 | 3 | -1 | 4 | 1.2
C=CCn1c(SCC(=O)Nc2ccc(C(=O)OCC)cc2)nnc1-c1cccs1 | 10 | · | · | · | · | 1.1
COC(=O)c1ccc(C(NC(=O)OCc2ccccc2)/C(F)=C/[C@@H](C)C(=O)NCCO)cc1 (some centres not stated) | · | · | · | · | · | 1.1
CCc1cccc(NC(=O)NC2CCCCC2)c1 | -3 | 94* | -94 | -10 | 10 | 1.4
CCC/C=C(\CCC)C(NC(=O)C(C)(C)C)c1ccc(C(=O)OC)cc1 (configuration not stated) | · | · | · | · | · | 1.1
CCOC(=O)c1sc(NC(=O)c2ccc(C)s2)cc1C | · | 87* | -86 | -10 | 12 | 1.6
COc1ccc(-c2nnc3c4ccccc4c(C)nn23)cc1 | · | 6 | -6 | 4 | -1 | 2*
COc1ccc(NC(=O)C2CCCO2)cc1Cl (configuration not stated) | · | 5 | -8 | -25 | 24* | 1.2
Nc1ccc(C(=O)OCc2nc3c(ccc4ccccc43)[nH]2)cc1 | · | -7 | 7 | 3 | -3 | 2.5*
Nc1nc(NC(=O)c2cccs2)nn1-c1ccccc1 | 21* | 3 | -1 | 3 | -3 | 1.3
Cc1cc(-c2ccccc2)nc(N2CCC(C(=O)NCc3ccccc3Cl)CC2)n1 | · | 82* | -82 | 1 | -2 | 1.3
COc1ccc(CC(=O)NCCN2CCCC2)cc1 | · | 7 | -4 | 11 | -8 | 2.4*
CCOC(=O)c1sc(NC(=O)C(CC)Sc2nnc3c4ccccc4n(C(C)C)c3n2)nc1C (configuration not stated) | · | · | · | -7 | 4 | ·
C=C(C)C(=O)OC1(C(F)(F)F)Oc2cc(C)ccc2NC1=O (configuration not stated) | · | -41 | 41* | 11 | -7 | 1
SMILES | E coli RNAP | sEH inh | sEH act | PTPN22 act | LYP inh 2 | MT1-MMP txn act
CCOC(=O)c1c2ccc(OCC(=O)N/N=C/c3ccc(C)cc3)cc2n2ccccc12 | · | 5 | -4 | -22 | 24* | ·
O=Cc1c(Sc2ccccc2)nc2ccccn2c1=O | · | -19 | 18 | -13 | 14 | 1.3
CCN(CC)C(C(=O)Nc1ccc(C(C)C)cc1)c1ccc2c(c1)OCO2 (configuration not stated) | · | -38 | 38* | 3 | 1 | 1.1
CSc1nnc(-c2sc3cc(C(F)(F)F)cnc3c2-c2ccccc2)n1C | · | -8 | 8 | 5 | -4 | 0.8
CC(C)NC(=O)c1ccc(C2SCC(=O)N2Cc2ccccc2)cc1 (configuration not stated) | · | 14 | -10 | 5 | -11 | 1.3
CNC(=O)[C@]1(C)C[C@H]1[C@H](NC(=O)[C@]1(C)C[C@H]1[C@H](NC(=O)OCc1ccccc1)c1ccccc1)c1ccccc1 | · | · | · | · | · | 1.1
CCN(CC(=O)NC(=O)NC1CCCCC1)Cc1nc2ccccc2c(=O)[nH]1 | · | 2 | -3 | -24 | 25* | 1
COc1cc(OC)cc(C(=O)Nc2ccccc2C(=O)N2CCCC2)c1 | · | -8 | 9 | -51 | 52* | 1.6
O=c1c2c(nc3cc(-c4ccccc4)[nH]n13)CCC2 | -3 | · | · | 8 | -11 | 1.1
Cc1c(CN(C)C(=O)c2sc3cc(Cl)ccc3c2Cl)cnn1C | · | 6 | -6 | -3 | 2 | 0.9
Cc1cc(C)nc(N2CCCC(C(=O)Nc3nnc(C(C)C)s3)C2)n1 (configuration not stated) | · | 9 | -5 | 7 | -9 | 1
CCC/C=C(\CCC)C(NC(=O)c1ccc(C(F)(F)F)cc1)c1ccc(C(F)(F)F)cc1 (configuration not stated) | · | · | · | · | · | 1.1
O=C(OCC(=O)N1CCN(c2ccccc2)CC1)c1cccc(Cl)c1 | · | -5 | 7 | 1 | 1 | 1.1
CC(C)(C)c1cc(NCCCn2ccnc2)n2ncc(-c3ccc(Cl)cc3)c2n1 | · | -8 | 11 | -36 | 38* | 1.2
CCC/C=C(\CCC)C(NS(=O)(=O)c1ccc(C(F)(F)F)cc1)c1ccc(-c2ccccc2)cc1 (configuration not stated) | · | · | · | · | · | 1.2
CCOC(=O)C1=C(C)N(CCCC(=O)N(Cc2ccc3c(c2)OCO3)C(C(=O)NC(C)(C)C)c2ccc3c(c2)OCO3)C(=O)NC1c1ccc(Br)cc1 (configuration not stated) | · | · | · | · | · | 1.2
O=C(NCCCN1CCOCC1)NC12CC3CC(CC(C3)C1)C2 | 64* | · | · | · | · | 1.2
O=C(NNC(=O)c1cc2cc3ccccc3nc2s1)c1cccc(Cl)c1 | · | -6 | 13 | -25 | 27* | ·
COC(/C=C/Nc1ccc(Br)cc1)=C(C#N)C#N | · | 4 | -3 | 4 | 0 | ·
CCCNc1cc(=O)n(C)c(=O)n1C | 12 | 1 | -1 | -26 | 25* | 1.1
Cc1ccc(NC(=O)NC2CCCCC2)cc1Cl | 11 | 95* | -95 | 2 | -2 | 1.3
Cc1cc(N)n2ncc(-c3ccc(Cl)cc3)c2n1 | · | 4 | -5 | 1 | -1 | 1.8
CN(C)C(=O)[C@H]1C[C@@H]1[C@H](NC(=O)CNC(=O)[C@@H]1CCCN1C(=O)[C@H]1C[C@@H]1[C@H](NC(=O)OCc1ccccc1)c1ccccc1)c1ccccc1 | · | · | · | · | · | 1.2
O=C(Nc1ccc2oc(-c3ccc(Cl)c(Cl)c3)nc2c1)c1ncn[nH]1 | · | 0 | -2 | -40 | 40* | ·
Nc1c(C(=O)NCc2ccco2)c2nc3ccccc3nc2n1CCc1ccccc1F | · | 8 | -11 | -25 | 25* | 0.9
O=C(CC(c1ccccc1)c1ccccc1)OCn1nnc2ccccc2c1=O | · | 10 | -9 | 1 | -3 | ·
